The whole screen tested about 220,000 compounds, of which about 2,000 (0.91%) were called active. Another 2% or so got no clear call; they are omitted. No stated cut-off is given here; in the data, inconclusive means inhibition above about 80% without an active follow-up result; inactive means below that; test concentration not stated here. Not all results are given here. Entries with a potency or affinity are not part of this list.
experiment: M. tuberculosis H37Rv growth inhibitors, H37Rv strain (AID 1626); settings: hits give high values, concentration not given here;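 further: bacteria incubated seven days before Alamar blue readout; 0% = bacteria only wells and 100% = bacteria with antibiotic wells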

Row | Structure (SMILES) | inhibition
1 | O=C(C(=O)N1CCc2ccccc2C1)c1cn(CC(=O)N2CCOCC2)c2ccccc12 | -0.84% (inactive)
2 | CCOC(=O)/C=C(\C)N1N=C(c2ccccc2)CC1c1ccccc1 (centres undefined) | 33.1% (inactive)
3 | C=CCOc1ccccc1CNCCc1ccc(S(N)(=O)=O)cc1 | 0.31% (inactive)
4 | CCOC(=O)c1cccc(NC(=S)NCc2ccc(C)cc2)c1 | 2.33% (inactive)
5 | COCCNC(=O)c1cccc(C)c1[N+](=O)[O-] | 3.44% (inactive)
6 | CC1CC1C(=O)OCC(=O)Nc1cccc(S(=O)(=O)NC2=NCCCCC2)c1 (centres undefined) | -7.4% (inactive)
7 | COc1ccc(CCNC(=O)C2CC3Cn4c(nc5ccccc54)C3N2Cc2ccccc2)cc1 (centres undefined) | -0.23% (inactive)
8 | Cc1ccc(S(=O)(=O)CCC(=O)OCC(=O)N2CC(=O)Nc3ccccc32)cc1 | -1.54% (inactive)
9 | COc1ccc(-n2c(SCC(=O)Nc3cc(C(=O)O)ccc3C)nc3ccccc3c2=O)cc1Cl | -8.45% (inactive)
10 | CN1/C(=C\C(=O)c2cncc(Br)c2)C(C)(C)c2ccccc21 | 25.1% (inactive)
11 | CN1/C(=C\C(=O)c2cccnc2)C(C)(C)c2ccccc21 | -3.35% (inactive)
12 | Cc1ccc2cc3cc(C(=O)N4CCC5(CC4)OCCO5)oc3nc2c1 | -1.4% (inactive)
13 | COc1ccc2nc3oc(C(=O)N4CCC5(CC4)OCCO5)cc3cc2c1 | 5.85% (inactive)
14 | CCN(C(=O)CSc1cc(C)c2cccc(C)c2n1)C1CCS(=O)(=O)C1 (centres undefined) | 1.8% (inactive)
15 | O=C(CCC1CCCN(C(=O)CC2=CCCCC2)C1)N1CCN(c2ccccn2)CC1 (centres undefined) | 8.51% (inactive)
16 | CCSc1nnc([C@H](Cc2ccccc2)NC(=O)OC(C)(C)C)o1 | 14.6% (inactive)
17 | NS(=O)(=O)c1ccc(CCNC(=O)NC23CC4CC(CC(C4)C2)C3)cc1 | 3.03% (inactive)
18 | COc1ccc(CCNC(=O)NC23CC4CC(CC(C4)C2)C3)cc1OC | -2.6% (inactive)
19 | O=C(NCCCO)NC12CC3CC(CC(C3)C1)C2 | 1.78% (inactive)
20 | O=C(NCCC1=CCCCC1)NC1CCCCC1 | -1.65% (inactive)
21 | CCOC(=O)c1cc(-c2ccccc2)nn1-c1ccccn1 | -4.13% (inactive)
22 | C#CCOCCOCCOCCNc1nc(N2CCOCC2)nc(N2CCN(C(=O)Cn3cc(CCCN=C(N)N)nn3)CC2)n1 | -13.8% (inactive)
23 | CCN(CC)C(=O)c1cc2c(=O)c3cc(F)ccc3oc2nc1C | 1.36% (inactive)
24 | Cc1ccc(Nc2nc3ccccc3n3nnnc23)cc1 | -0.03% (inactive)
25 | CCCCC(=O)c1ccc(O)cc1O | 77% (inactive)

Row | Structure (SMILES) | inhibition
26 | CCCCCCCC(=O)N/N=C(\C)c1ccc(O)cc1O | 11.6% (inactive)
27 | O=C(CCO)c1ccc(O)cc1 | 12.1% (inactive)
28 | CCC(=O)c1ccc(O)cc1 | 14.2% (inactive)
29 | O=C(NCc1ccc(Cl)cc1)c1noc2c1CCCCC2 | 4.19% (inactive)
30 | COc1ccc(NC2=CC(=O)CC(c3ccccc3)C2)cc1 (centres undefined) | -3.06% (inactive)
31 | O=C(O)CC(CC(=O)Nc1ccc(F)c(Cl)c1)c1ccc(Cl)cc1Cl (centres undefined) | -8.97% (inactive)
32 | NNC(=O)C(Cc1ccccc1)NC(=O)OCc1ccccc1 (centres undefined) | 3.92% (inactive)
33 | Clc1ccc(C2=NCCN2)cc1 | 4.97% (inactive)
34 | O=C(Nc1ccc(Cl)c(Cl)c1)c1ccc(Cl)c(Cl)c1 | 2.4% (inactive)
35 | CCCN1C(=O)c2cc(C(=O)NCc3cccs3)ccc2C1O (centres undefined) | -13.3% (inactive)
36 | O=C(Nc1ccc(F)c(Cl)c1)C1CC(=O)n2c(nc3ccccc32)N1 (centres undefined) | -5.64% (inactive)
37 | Cc1ccc(/C=N/N2CCN(c3ccccc3)CC2)cc1 | -2.14% (inactive)
38 | O=c1cc(-c2cccs2)oc2ccc(Cl)cc12 | -2.31% (inactive)
39 | O=c1c(O)c(-c2cccs2)oc2ccccc12 | -4% (inactive)
40 | Cc1cc(C(=O)NNS(=O)(=O)c2cccc(Cl)c2)nn1C(C)(C)C | 2.6% (inactive)
41 | CC(C)(C)NC(=O)Cn1c(Cl)nc2ccccc21 | -2.82% (inactive)
42 | CC(=O)Nc1cccc(-c2csc(N)n2)c1 | 1.85% (inactive)
43 | Nc1nc(-c2ccc(-c3ccccc3)cc2)cs1 | -0.75% (inactive)
44 | Nc1nc(-c2ccc3ccccc3c2)cs1 | 67.7% (inactive)
45 | COc1ccc(OCc2csc(N)n2)cc1 | -2.49% (inactive)
46 | COc1ccc(-c2csc(N)n2)cc1 | 84.2% (inactive)
47 | Nc1nc(-c2ccccc2)cs1 | 56.7% (inactive)
48 | Cc1ccc(OCc2csc(N)n2)cc1 | 2.65% (inactive)
49 | Fc1cccc(-c2csc(-c3ccno3)n2)c1 | 0.3% (inactive)
50 | CCCCOc1ccc(NC(=O)C(=O)NCCC2=CCCCC2)cc1 | -6% (inactive)

Row | Structure (SMILES) | inhibition
51 | Cc1ccc(NC2=NC3(CCCC3)N=C(N)N2)c(C)c1 | -0.52% (inactive)
52 | CCC1CCCCN1C(=O)CSc1nnc(CNC(=O)COc2ccc(Cl)cc2)o1 (centres undefined) | 0.62% (inactive)
53 | CC(=O)Nc1ccc(C(=O)NCC(=O)OCc2ccccc2F)cc1 | 8.24% (inactive)
54 | C=CCNC(=O)c1sc(-c2ccccc2)nc1C | -4.4% (inactive)
55 | COCCn1c(SCC(=O)N2CCN(c3ccccc3)CC2)nc2c(c1=O)SC(C)C2 (centres undefined) | -6.25% (inactive)
56 | O=C(COC(=O)c1cccs1)NCC1CCCO1 (centres undefined) | -10.3% (inactive)
57 | COC(=O)Nc1ccc(S(=O)(=O)NCc2ccccn2)cc1 | 4.77% (inactive)
58 | Cc1ccc2c(c1)C1CN(C)CCC1N2C(=O)c1cccc(S(=O)(=O)N(C)C)c1 (centres undefined) | 1.67% (inactive)
59 | COCCOc1ccc(C(F)(F)F)cc1Nc1nc2ccccc2o1 | 11.7% (inactive)
60 | COc1cc(/C=N/OCC(=O)Nc2cc(C)on2)ccc1OCc1ccccc1 | 6.49% (inactive)
61 | CC1CCCN(c2c([N+](=O)[O-])cc(C(=O)O)cc2[N+](=O)[O-])C1 (centres undefined) | -5.57% (inactive)
62 | O=[N+]([O-])c1ccc(N2CCCCC2)s1 | 48.3% (inactive)
63 | O=C(Cc1c[nH]c2ccccc12)NCc1ccc2c(c1)OCO2 | 8.71% (inactive)
64 | CCCOc1ccc2c3c(c(=O)oc2c1OCCC)CCCC3 | 30.6% (inactive)
65 | CCOc1c(OC)ccc2c3c(c(=O)oc12)CCCC3 | 12.9% (inactive)
66 | Cc1cc(CNC(=S)Nc2ccc(Br)cc2Cl)nn1C | 9.6% (inactive)
67 | COc1cc(CN=Cc2c(O)n(C(C)(C)C)c(=O)[nH]c2=O)cc(OC)c1 | -1.21% (inactive)
68 | Cc1cccc(-n2c(O)c(C=Nc3ccc(O)cc3)c3ccccc3c2=O)n1 | -0.55% (inactive)
69 | COc1ccc(N=Cc2c(O)n(-c3cccc(C)n3)c(=O)c3ccccc23)cc1 | 16.8% (inactive)
70 | CCOc1ccc(N=Cc2c(O)n(Cc3ccccc3)c(=S)[nH]c2=O)cc1 | 72.9% (inactive)
71 | CCN(CC)c1ccc(N=Cc2c(O)n(-c3ccc(OC)cc3)c(=O)[nH]c2=O)cc1 | -3.8% (inactive)
72 | CCOc1ccccc1-n1c(O)c(C=Nc2ccc(N(CC)CC)cc2)c(=O)[nH]c1=O | -4.16% (inactive)
73 | CCOc1ccc(-n2c(O)c(C=Nc3ccc(N4CCOCC4)cc3)c(=O)[nH]c2=O)cc1 | -4.71% (inactive)
74 | Cc1ccc(N=Cc2c(O)n(-c3ccc(C)cc3)c(=O)[nH]c2=O)cc1 | -7.29% (inactive)
75 | O=C(O)c1ccc(CSc2nc3ccc(N4C(=O)C5C6C=CC(C6)C5C4=O)cc3s2)cc1 (centres undefined) | -3.36% (inactive)

Row | Structure (SMILES) | inhibition
76 | CN=C1SC(CC(=O)Nc2ccccc2F)C(=O)N1C (centres undefined) | -3.74% (inactive)
77 | COc1cccc(NC(=S)NNC(=O)c2ccccc2OC(F)F)c1 | -13.3% (inactive)
78 | COc1ccc(C)cc1N(C(=O)CNC(=O)c1ccco1)C(C(=O)NC1CCCC1)c1cccnc1 (centres undefined) | -8.51% (inactive)
79 | COc1cccc(-c2nn(-c3ccccc3)cc2CN(C)Cc2ccon2)c1 | -3.56% (inactive)
80 | CN(C)S(=O)(=O)c1ccc2oc(SCC(N)=O)nc2c1 | -16.7% (inactive)
81 | CC1=NN(C(=O)COc2ccccc2)C(O)(c2cccnc2)C1 (centres undefined) | -1.6% (inactive)
82 | COc1ccc(CCN(C)CC(O)c2ccccc2)cc1OC (centres undefined) | 1.49% (inactive)
83 | CCOc1ccc(-n2c(O)c(C=Nc3ccc(NC(C)=O)cc3)c(=O)[nH]c2=O)cc1 | 4.04% (inactive)
84 | CCOc1ccc(-n2c(O)c(C=Nc3ccc(N(CC)CC)cc3)c(=O)[nH]c2=O)cc1 | -0.69% (inactive)
85 | CC1CCCN(c2nc3c(c(=O)[nH]c(=O)n3C)n2CCSc2ncccn2)C1 (centres undefined) | 2.85% (inactive)
86 | COC(=O)C1C2c3ccccc3OC1(C)N=c1s/c(=C/c3cn(C)nc3C)c(=O)n12 (centres undefined) | -3.65% (inactive)
87 | COC(=O)C1C2c3ccccc3OC1(C)N=c1s/c(=C/c3cnn(C)c3)c(=O)n12 (centres undefined) | 58.3% (inactive)
88 | Cc1c(C)[n+](=O)c2c(n1[O-])C(Br)CCC2Br (centres undefined) | 0.09% (inactive)
89 | NC(=O)Oc1cccc(OC(N)=O)c1 | -7.05% (inactive)
90 | COC(=O)c1cccc(NC(N)=S)c1 | 2.04% (inactive)
91 | C#CCOc1ccc(Br)cc1/C=N/O | 7.55% (inactive)
92 | O=C(NCc1cccs1)c1cc(-c2ccncc2)nc2ccc(Br)cc12 | 71.8% (inactive)
93 | Cc1cc(N)n2ncc(-c3cccc(Br)c3)c2n1 | 22.8% (inactive)
94 | O=C(O)CSC1c2ccccc2C(=O)N1c1ccccc1 (centres undefined) | -1.63% (inactive)
95 | CC(C)CNC(=O)Cn1c(=O)c2c(ncn2CC(C)C)n(Cc2ccccc2)c1=O | 7.42% (inactive)
96 | Cc1ccc(NC(=S)NNC(=O)c2ccco2)cc1 | 7.01% (inactive)
97 | O=C(Nc1ncc(Cc2ccccc2Cl)s1)c1ccc(-c2cccc([N+](=O)[O-])c2)o1 | -0.67% (inactive)
98 | O=C(Nc1ncc(Cc2cccc([N+](=O)[O-])c2)s1)c1ccco1 | 1.37% (inactive)
99 | COC(=O)c1ccc(OCC(O)CN2C(=O)NC(C)(C)C2=O)cc1 (centres undefined) | -2.31% (inactive)
